# Laboratory results published in the supplement of paper PMC7411054.
# Structures can show the parent of a compound that is named as a salt.
# Experiments:
# Assay in all cases: lowest phenotypically active concentration; higher = less potent
# Details in all cases: treatment time: 24 h
# HepG2-CANX-COX4 = system: HepG2-CANX-COX4
# In short: (§1)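 The reporter lines, fifteen in total and built by gene editing in A549, HepG2 and WPMY1 cells, used BFP for segmentation alongside GFP and RFP/FusionRed markers. Each was treated at 0.3, 1, 3 or 9 µM for 24 h in four wells and then imaged live, with live-cell features normalised to solvent control wells. Deviation meant ≥3 of 4 wells beyond the 95th percentile of control Euclidean distances; reproducibility meant a median replicate Pearson correlation above the 95th percentile of non-replicates. Only conditions meeting both were scored as phenotypically active.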
# WPMY1-ACTB-RAB5A = system: WPMY1-ACTB-RAB5A
# In short: as §1
# WPMY1-TUBA1B-RELA = system: WPMY1-TUBA1B-RELA
# In short: as §1
# HepG2-TUBA1B-RELA = system: HepG2-TUBA1B-RELA
# In short: as §1
# HepG2-ACTB-RAB5A = system: HepG2-ACTB-RAB5A
# In short: as §1
# WPMY1-TP53BP1-CLTA = system: WPMY1-TP53BP1-CLTA
# In short: as §1
# A549-TP53BP1-CLTA = system: A549-TP53BP1-CLTA
# In short: as §1
# HepG2-GM130-SQSTM1 = system: HepG2-GM130-SQSTM1
# In short: as §1
# HepG2-TP53BP1-CLTA = system: HepG2-TP53BP1-CLTA
# In short: as §1
# A549-CANX-COX4 = system: A549-CANX-COX4
# In short: as §1
smiles,measurement,setting,value
N#Cc1ccc2ncnc(NCCc3ccccc3)c2c1 [Senexin A],lowest phenotypically active concentration,HepG2-CANX-COX4,9 µM
same,lowest phenotypically active concentration,WPMY1-ACTB-RAB5A,1 µM
same,lowest phenotypically active concentration,WPMY1-TUBA1B-RELA,3 µM
O=C(Nc1ccc(CN2CCOCC2)cc1)c1ccc(-c2cccc(Cl)c2)o1,lowest phenotypically active concentration,HepG2-TUBA1B-RELA,9 µM
COc1cc2c(cc1OC)-c1c/c(=N/c3c(C)cc(C)cc3C)n(C)c(=O)n1CC2 [Trequinsin hydrochloride],lowest phenotypically active concentration,HepG2-ACTB-RAB5A,9 µM
same,lowest phenotypically active concentration,HepG2-CANX-COX4,9 µM
same,lowest phenotypically active concentration,WPMY1-ACTB-RAB5A,9 µM
same,lowest phenotypically active concentration,WPMY1-TP53BP1-CLTA,9 µM
same,lowest phenotypically active concentration,WPMY1-TUBA1B-RELA,9 µM
Nc1ncnc2c1c(-c1ccc(Oc3ccccc3)cc1)nn2C1CCCC1,lowest phenotypically active concentration,WPMY1-TP53BP1-CLTA,3 µM
O=C(Nc1ccncc1)c1cc([N+](=O)[O-])ccc1Cl,lowest phenotypically active concentration,A549-TP53BP1-CLTA,9 µM
same,lowest phenotypically active concentration,HepG2-ACTB-RAB5A,9 µM
same,lowest phenotypically active concentration,HepG2-CANX-COX4,3 µM
same,lowest phenotypically active concentration,HepG2-GM130-SQSTM1,9 µM
same,lowest phenotypically active concentration,HepG2-TP53BP1-CLTA,9 µM
same,lowest phenotypically active concentration,HepG2-TUBA1B-RELA,9 µM
same,lowest phenotypically active concentration,WPMY1-TUBA1B-RELA,9 µM
O=C(CCCCCCC(=O)Nc1ccc([C@H]2O[C@@H](CSc3nc(-c4ccccc4)c(-c4ccccc4)o3)C[C@@H](c3ccc(CO)cc3)O2)cc1)NO [Tubacin],lowest phenotypically active concentration,WPMY1-ACTB-RAB5A,9 µM
same,lowest phenotypically active concentration,WPMY1-TP53BP1-CLTA,9 µM
same,lowest phenotypically active concentration,WPMY1-TUBA1B-RELA,9 µM
O=S(=O)(c1cccc2cnccc12)N1CCNCC1,lowest phenotypically active concentration,A549-TP53BP1-CLTA,9 µM
same,lowest phenotypically active concentration,HepG2-ACTB-RAB5A,9 µM
same,lowest phenotypically active concentration,HepG2-CANX-COX4,3 µM
same,lowest phenotypically active concentration,HepG2-GM130-SQSTM1,3 µM
same,lowest phenotypically active concentration,HepG2-TP53BP1-CLTA,9 µM
same,lowest phenotypically active concentration,HepG2-TUBA1B-RELA,3 µM
same,lowest phenotypically active concentration,WPMY1-ACTB-RAB5A,9 µM
same,lowest phenotypically active concentration,WPMY1-TP53BP1-CLTA,9 µM
same,lowest phenotypically active concentration,WPMY1-TUBA1B-RELA,3 µM
Cc1ccc(S(=O)(=O)c2ccc([N+](=O)[O-])o2)cc1,lowest phenotypically active concentration,HepG2-ACTB-RAB5A,9 µM
same,lowest phenotypically active concentration,HepG2-GM130-SQSTM1,9 µM
same,lowest phenotypically active concentration,HepG2-TUBA1B-RELA,3 µM
same,lowest phenotypically active concentration,WPMY1-ACTB-RAB5A,3 µM
same,lowest phenotypically active concentration,WPMY1-TP53BP1-CLTA,3 µM
same,lowest phenotypically active concentration,WPMY1-TUBA1B-RELA,9 µM
CC(C)(C)c1ccc(C(O)CCCN2CCC(C(O)(c3ccccc3)c3ccccc3)CC2)cc1 (stereo not given) [terfenadine],lowest phenotypically active concentration,HepG2-ACTB-RAB5A,3 µM
same,lowest phenotypically active concentration,HepG2-TUBA1B-RELA,1 µM
same,lowest phenotypically active concentration,WPMY1-TUBA1B-RELA,3 µM
CC(C)c1c(C(=O)Nc2ccccc2)c(-c2ccccc2)c(-c2ccc(F)cc2)n1CC[C@@H](O)C[C@@H](O)CC(=O)O [atorvastatin],lowest phenotypically active concentration,HepG2-ACTB-RAB5A,3 µM
same,lowest phenotypically active concentration,HepG2-CANX-COX4,9 µM
same,lowest phenotypically active concentration,HepG2-GM130-SQSTM1,3 µM
same,lowest phenotypically active concentration,HepG2-TP53BP1-CLTA,9 µM
same,lowest phenotypically active concentration,HepG2-TUBA1B-RELA,3 µM
same,lowest phenotypically active concentration,WPMY1-ACTB-RAB5A,1 µM
same,lowest phenotypically active concentration,WPMY1-TP53BP1-CLTA,9 µM
same,lowest phenotypically active concentration,WPMY1-TUBA1B-RELA,3 µM
CC[C@H](CO)Nc1nc(Nc2cccc(-c3ccccn3)c2)c2ncn(C(C)C)c2n1 [(R)-DRF053 dihydrochloride],lowest phenotypically active concentration,HepG2-ACTB-RAB5A,9 µM
same,lowest phenotypically active concentration,HepG2-GM130-SQSTM1,9 µM
same,lowest phenotypically active concentration,HepG2-TP53BP1-CLTA,9 µM
same,lowest phenotypically active concentration,HepG2-TUBA1B-RELA,9 µM
same,lowest phenotypically active concentration,WPMY1-TUBA1B-RELA,9 µM
CC(C)c1nc(CN(C)C(=O)N[C@H](C(=O)N[C@@H](Cc2ccccc2)C[C@H](O)[C@H](Cc2ccccc2)NC(=O)OCc2cncs2)C(C)C)cs1 [ritonavir],lowest phenotypically active concentration,HepG2-GM130-SQSTM1,9 µM
NC(=O)[C@@H](CCC(F)(F)F)N(Cc1ccc(-c2ncon2)cc1F)S(=O)(=O)c1ccc(Cl)cc1 [avagacestat],lowest phenotypically active concentration,HepG2-ACTB-RAB5A,9 µM
Fc1ccccc1Nc1nc2nonc2nc1Nc1ccccc1F,lowest phenotypically active concentration,HepG2-TP53BP1-CLTA,9 µM
same,lowest phenotypically active concentration,HepG2-TUBA1B-RELA,9 µM
same,lowest phenotypically active concentration,WPMY1-ACTB-RAB5A,9 µM
O=C1c2c(O)cccc2Cc2cccc(O)c21 [anthralin],lowest phenotypically active concentration,WPMY1-ACTB-RAB5A,9 µM
same,lowest phenotypically active concentration,WPMY1-TUBA1B-RELA,9 µM
CCOC(=O)c1c2c3c(cccc3[nH]c1=O)C(=O)c1ccccc1-2,lowest phenotypically active concentration,HepG2-TP53BP1-CLTA,≤ 0.3 µM
CC(C)(C)n1nc(-c2ccc(Cl)cc2)c2c(N)ncnc21,lowest phenotypically active concentration,HepG2-ACTB-RAB5A,3 µM
same,lowest phenotypically active concentration,HepG2-TP53BP1-CLTA,3 µM
COc1cc(OC)c2c(=O)[nH]c(-c3cc(C)c(OCCO)c(C)c3)nc2c1 [apabetalone],lowest phenotypically active concentration,HepG2-ACTB-RAB5A,9 µM
same,lowest phenotypically active concentration,HepG2-CANX-COX4,9 µM
same,lowest phenotypically active concentration,HepG2-GM130-SQSTM1,9 µM
same,lowest phenotypically active concentration,WPMY1-TP53BP1-CLTA,9 µM
same,lowest phenotypically active concentration,WPMY1-TUBA1B-RELA,9 µM
Cc1cccc(-c2nn(C(=S)Nc3ccccc3)cc2-c2ccnc3ccccc23)n1,lowest phenotypically active concentration,A549-CANX-COX4,9 µM
same,lowest phenotypically active concentration,HepG2-ACTB-RAB5A,9 µM
same,lowest phenotypically active concentration,HepG2-CANX-COX4,3 µM
same,lowest phenotypically active concentration,HepG2-GM130-SQSTM1,9 µM
same,lowest phenotypically active concentration,HepG2-TP53BP1-CLTA,9 µM
same,lowest phenotypically active concentration,HepG2-TUBA1B-RELA,9 µM
same,lowest phenotypically active concentration,WPMY1-ACTB-RAB5A,9 µM
same,lowest phenotypically active concentration,WPMY1-TP53BP1-CLTA,1 µM
same,lowest phenotypically active concentration,WPMY1-TUBA1B-RELA,9 µM
O=C1NCCCc2c1oc1ccc(O)cc21,lowest phenotypically active concentration,HepG2-CANX-COX4,9 µM
same,lowest phenotypically active concentration,HepG2-TUBA1B-RELA,9 µM
same,lowest phenotypically active concentration,WPMY1-ACTB-RAB5A,9 µM
same,lowest phenotypically active concentration,WPMY1-TUBA1B-RELA,9 µM
Cn1cc(-c2ccc3nnc(Sc4ccc5ncccc5c4)n3n2)cn1,lowest phenotypically active concentration,A549-CANX-COX4,1 µM
same,lowest phenotypically active concentration,A549-TP53BP1-CLTA,1 µM
same,lowest phenotypically active concentration,HepG2-ACTB-RAB5A,1 µM
CC[C@H](Nc1ncnc2[nH]cnc12)c1nc2cccc(F)c2c(=O)n1-c1ccccc1 [idelalisib],lowest phenotypically active concentration,WPMY1-ACTB-RAB5A,9 µM
Cc1nc2sccn2c(=O)c1CCN1CCC(=C(c2ccc(F)cc2)c2ccc(F)cc2)CC1 [Ritanserin],lowest phenotypically active concentration,HepG2-GM130-SQSTM1,9 µM
same,lowest phenotypically active concentration,HepG2-TUBA1B-RELA,9 µM
